{"source": "PubChem BioAssay (EPA / NIEHS)", "note": "Values joined by “and” are separate entries in the source; they are usually repeats but may differ in a detail not shown here. Equal entries are not always repeated. Where a structure was tested more than once in an assay, its records may differ in their call. Active and inactive are the calls of the source. Rule for the calls: active = hit-call score of the fitted dose curve at least 0.9, where 1 is the maximum; inactive = score below 0.9.", "data": [{"read-out": "Interferon-gamma inducible Protein 10 (IP10), CXCL10 (gene 3627)", "assay": "BSK_hDFCGF_IP10: BioMAP Diversity Plus: hDFCGF Assay for Interferon-gamma inducible Protein 10 (IP10) Biomarker Activity (AID 2283053)", "details": "primary human foreskin fibroblasts; actives raise or lower the signal", "summary_of_the_method": "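Primary foreskin fibroblasts, human; 24 h compound exposure; IP-10 by ELISA; bidirectional fit vs DMSO.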", "values": [{"molecule": "O=C(O)C(F)(F)C(F)(F)C(F)(F)C(F)(F)C(F)(F)C(F)(F)C(F)(F)F", "outcome": "inactive"}, {"molecule": "CNC(=O)/C=C(\\C)OP(=O)(OC)OC", "outcome": "inactive"}, {"molecule": "CC1(c2ccc(Oc3ccccc3)cc2)OC(=O)N(Nc2ccccc2)C1=O", "note": "(stereo not drawn)", "outcome": "inactive"}, {"molecule": "Cc1cc(C)nc(NC(=O)NS(=O)(=O)c2ccccc2C(=O)OC2COC2)n1", "outcome": "inactive"}, {"molecule": "CCC(C)(C)C(=O)OC1=C(c2ccc(Cl)cc2Cl)C(=O)OC12CCCCC2", "AC50": "10.3 µM (active)"}, {"molecule": "Clc1ccccc1-c1nnc(-c2ccccc2Cl)nn1", "AC50": "14.5 µM (active)"}, {"molecule": "O=C1c2ccccc2C(=O)N1SC(Cl)(Cl)Cl", "AC50": "20 µM (active)"}, {"molecule": "COC(=O)c1ccccc1S(=O)(=O)NC(=O)N(C)c1nc(C)nc(OC)n1", "AC50": "28.7 µM (active)"}, {"molecule": "CCc1ccc(C(=O)NN(C(=O)c2cc(C)cc(C)c2)C(C)(C)C)cc1", "outcome": "inactive"}, {"molecule": "CC[C@H](C)[C@H]1O[C@]2(C=C[C@@H]1C)C[C@@H]1C[C@@H](C/C=C(\\C)[C@@H](O[C@H]3C[C@H](OC)[C@@H](O[C@H]4C[C@H](OC)[C@@H](O)[C@H](C)O4)[C@H](C)O3)[C@@H](C)/C=C/C=C3\\CO[C@@H]4[C@H](O)C(C)=C[C@@H](C(=O)O1)[C@]34O)O2", "note": "(tested in a mixture with another compound)", "AC50": "10.7 µM (active)"}, {"molecule": "COC(=O)c1ccccc1CS(=O)(=O)NC(=O)Nc1nc(OC)cc(OC)n1", "outcome": "inactive"}, {"molecule": "OCCOc1ccccc1", "outcome": "inactive"}, {"molecule": "CC(C)N(C(=O)COc1nnc(C(F)(F)F)s1)c1ccc(F)cc1", "AC50": "22.9 µM (active)"}]}, {"read-out": "Urokinase-type plasminogen activator receptor (uPAR), PLAUR (gene 5329)", "assay": "BSK_CASM3C_uPAR: BioMAP Diversity Plus: CASM3C Assay for Urokinase-type plasminogen activator receptor (uPAR) Biomarker Activity (AID 2283054);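 note: cell-surface uPAR protein level quantified by ELISA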", "details": "primary human coronary artery smooth muscle cells; actives raise or lower the signal", "values": [{"molecule": "O=C(O)C(F)(F)C(F)(F)C(F)(F)C(F)(F)C(F)(F)C(F)(F)C(F)(F)F", "outcome": "inactive"}, {"molecule": "CNC(=O)/C=C(\\C)OP(=O)(OC)OC", "outcome": "inactive"}, {"molecule": "CC1(c2ccc(Oc3ccccc3)cc2)OC(=O)N(Nc2ccccc2)C1=O", "note": "(stereo not drawn)", "AC50": "5.52 µM (active)"}, {"molecule": "O=C(Nc1ccccc1)Nc1cnns1", "outcome": "inactive"}, {"molecule": "COP(=S)(OC)Oc1ccc([N+](=O)[O-])cc1", "outcome": "inactive"}, {"molecule": "CNC(=O)Oc1cccc(N=CN(C)C)c1", "outcome": "inactive"}, {"molecule": "CCCN(CCOc1c(Cl)cc(Cl)cc1Cl)C(=O)n1ccnc1", "outcome": "inactive"}, {"molecule": "COC(=O)c1ccccc1S(=O)(=O)NC(=O)Nc1nc(C)nc(OC)n1", "outcome": "inactive"}, {"molecule": "Cc1cc(C)nc(NC(=O)NS(=O)(=O)c2ccccc2C(=O)OC2COC2)n1", "outcome": "inactive"}, {"molecule": "CCC(C)(C)C(=O)OC1=C(c2ccc(Cl)cc2Cl)C(=O)OC12CCCCC2", "outcome": "inactive"}, {"molecule": "CNC(=O)Oc1ccccc1OC(C)C", "outcome": "inactive"}, {"molecule": "Clc1ccccc1-c1nnc(-c2ccccc2Cl)nn1", "outcome": "inactive"}, {"molecule": "O=C1c2ccccc2C(=O)N1SC(Cl)(Cl)Cl", "AC50": "33.8 µM (active)"}, {"molecule": "Cc1[nH]c(=O)n(C(C)(C)C)c(=O)c1Cl", "outcome": "inactive"}, {"molecule": "C[C@H]1[C@H](c2ccc(Cl)cc2)SC(=O)N1C(=O)NC1CCCCC1", "outcome": "inactive"}, {"molecule": "COC(=O)c1ccccc1S(=O)(=O)NC(=O)N(C)c1nc(C)nc(OC)n1", "outcome": "inactive"}, {"molecule": "CCc1ccc(C(=O)NN(C(=O)c2cc(C)cc(C)c2)C(C)(C)C)cc1", "outcome": "inactive"}, {"molecule": "CC[C@H](C)[C@H]1O[C@]2(C=C[C@@H]1C)C[C@@H]1C[C@@H](C/C=C(\\C)[C@@H](O[C@H]3C[C@H](OC)[C@@H](O[C@H]4C[C@H](OC)[C@@H](O)[C@H](C)O4)[C@H](C)O3)[C@@H](C)/C=C/C=C3\\CO[C@@H]4[C@H](O)C(C)=C[C@@H](C(=O)O1)[C@]34O)O2", "note": "(tested in a mixture with another compound)", "AC50": "12.2 µM (active)"}, {"molecule": "O=S(=O)(O)C(F)(F)C(F)(F)C(F)(F)C(F)(F)C(F)(F)C(F)(F)C(F)(F)C(F)(F)F", "outcome": "inactive"}, {"molecule": "Oc1ccc(Cl)cc1Cc1ccccc1", "AC50": "33.9 µM (active) [middle of 6 runs]", "outcome": "inactive"}, {"molecule": "COP(=S)(OC)Oc1ccc(SC)c(C)c1", "outcome": "inactive"}, {"molecule": "COC(=O)c1ccccc1CS(=O)(=O)NC(=O)Nc1nc(OC)cc(OC)n1", "outcome": "inactive"}, {"molecule": "Oc1cc(Cl)ccc1Oc1ccc(Cl)cc1Cl", "AC50": "32 µM (active) [middle of 4 runs]"}, {"molecule": "OCCOc1ccccc1", "outcome": "inactive"}, {"molecule": "ClC1C(Cl)C(Cl)C(Cl)C(Cl)C1Cl", "note": "(stereo not drawn)", "AC50": "29 µM (active)", "outcome": "inactive"}, {"molecule": "CC(C)N(C(=O)COc1nnc(C(F)(F)F)s1)c1ccc(F)cc1", "outcome": "inactive"}]}, {"read-out": "Vascular cell adhesion molecule 1 (VCAM1), VCAM1 (gene 7412)", "assay": "BSK_CASM3C_VCAM1: BioMAP Diversity Plus: CASM3C Assay for Vascular cell adhesion molecule 1 (VCAM1) Biomarker Activity (AID 2283055);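 note: VCAM-1 protein level quantified by ELISA on the cells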", "details": "primary human coronary artery smooth muscle cells; actives raise or lower the signal", "values": [{"molecule": "O=C(O)C(F)(F)C(F)(F)C(F)(F)C(F)(F)C(F)(F)C(F)(F)C(F)(F)F", "outcome": "inactive"}, {"molecule": "CNC(=O)/C=C(\\C)OP(=O)(OC)OC", "outcome": "inactive"}, {"molecule": "CC1(c2ccc(Oc3ccccc3)cc2)OC(=O)N(Nc2ccccc2)C1=O", "note": "(stereo not drawn)", "AC50": "18 µM (active)"}, {"molecule": "O=C(Nc1ccccc1)Nc1cnns1", "outcome": "inactive"}, {"molecule": "COP(=S)(OC)Oc1ccc([N+](=O)[O-])cc1", "outcome": "inactive"}, {"molecule": "CNC(=O)Oc1cccc(N=CN(C)C)c1", "outcome": "inactive"}, {"molecule": "CCCN(CCOc1c(Cl)cc(Cl)cc1Cl)C(=O)n1ccnc1", "outcome": "inactive"}, {"molecule": "COC(=O)c1ccccc1S(=O)(=O)NC(=O)Nc1nc(C)nc(OC)n1", "outcome": "inactive"}, {"molecule": "Cc1cc(C)nc(NC(=O)NS(=O)(=O)c2ccccc2C(=O)OC2COC2)n1", "outcome": "inactive"}, {"molecule": "CCC(C)(C)C(=O)OC1=C(c2ccc(Cl)cc2Cl)C(=O)OC12CCCCC2", "outcome": "inactive"}, {"molecule": "CNC(=O)Oc1ccccc1OC(C)C", "outcome": "inactive"}, {"molecule": "Clc1ccccc1-c1nnc(-c2ccccc2Cl)nn1", "outcome": "inactive"}, {"molecule": "Cc1[nH]c(=O)n(C(C)(C)C)c(=O)c1Cl", "outcome": "inactive"}, {"molecule": "C[C@H]1[C@H](c2ccc(Cl)cc2)SC(=O)N1C(=O)NC1CCCCC1", "outcome": "inactive"}, {"molecule": "COC(=O)c1ccccc1S(=O)(=O)NC(=O)N(C)c1nc(C)nc(OC)n1", "outcome": "inactive"}, {"molecule": "CCc1ccc(C(=O)NN(C(=O)c2cc(C)cc(C)c2)C(C)(C)C)cc1", "outcome": "inactive"}, {"molecule": "CC[C@H](C)[C@H]1O[C@]2(C=C[C@@H]1C)C[C@@H]1C[C@@H](C/C=C(\\C)[C@@H](O[C@H]3C[C@H](OC)[C@@H](O[C@H]4C[C@H](OC)[C@@H](O)[C@H](C)O4)[C@H](C)O3)[C@@H](C)/C=C/C=C3\\CO[C@@H]4[C@H](O)C(C)=C[C@@H](C(=O)O1)[C@]34O)O2", "note": "(tested in a mixture with another compound)", "AC50": "15 µM (active)"}, {"molecule": "O=S(=O)(O)C(F)(F)C(F)(F)C(F)(F)C(F)(F)C(F)(F)C(F)(F)C(F)(F)C(F)(F)F", "AC50": "13 µM (active) and 30 µM (active)", "outcome": "inactive"}, {"molecule": "Oc1ccc(Cl)cc1Cc1ccccc1", "AC50": "33.2 µM (active) [middle of 7 runs]"}, {"molecule": "COP(=S)(OC)Oc1ccc(SC)c(C)c1", "outcome": "inactive"}, {"molecule": "COC(=O)c1ccccc1CS(=O)(=O)NC(=O)Nc1nc(OC)cc(OC)n1", "outcome": "inactive"}, {"molecule": "Oc1cc(Cl)ccc1Oc1ccc(Cl)cc1Cl", "AC50": "35.4 µM (active) [middle of 4 runs]"}, {"molecule": "OCCOc1ccccc1", "outcome": "inactive"}, {"molecule": "ClC1C(Cl)C(Cl)C(Cl)C(Cl)C1Cl", "note": "(stereo not drawn)", "AC50": "32.2 µM (active) and 32.4 µM (active)", "outcome": "inactive"}, {"molecule": "CC(C)N(C(=O)COc1nnc(C(F)(F)F)s1)c1ccc(F)cc1", "outcome": "inactive"}]}]}
